Reference: the supplement of paper PMC7411640
Counter-ions that a name gives are not always drawn.

Test system: MDA-MB-468
Assay: phospho-S6 immunofluorescence (DAPI-normalised), per-plate z-score; higher = higher phospho-S6 signal (less pathway suppression)
Settings: co-treatment: lapatinib 1 uM; 24 h
Description: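 GPCR-targeted compound library (MedChemExpress HY-L006) tested on MDA-MB-468 PTEN-null TNBC cells in 384-well plates at 0.1, 1 or 10 uM, combined with vehicle, GDC0941 450 nM or lapatinib 1 uM, for 24 h. Phospho-S6 (S240/244) immunofluorescence normalised to DAPI and expressed as a per-plate z-score; values are the mean of biological triplicates.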

Structure (SMILES) | phospho-S6 immunofluorescence (z-score)
CCOC(=O)c1ccc(-n2cc(Cc3cnc(OCC)nc3)c(=O)nc2SCc2ccc(F)cc2)cc1 (compound 10 µM) | -3.79
OCCN1CCN(CCCN2c3ccccc3Sc3ccc(C(F)(F)F)cc32)CC1 [Fluphenazine (dihydrochloride)] (compound 10 µM) | -6.77
c1ccc2c(CC3=NCCN3)cccc2c1 [Naphazoline (hydrochloride)] (compound 10 µM) | 0.03
CC(C)OC(=O)CCC/C=C\C[C@@H]1[C@@H](CC[C@@H](O)CCc2ccccc2)[C@H](O)C[C@@H]1O [Latanoprost] (compound 10 µM) | -0.08
CCC(=O)O[C@]1(C(=O)SCF)[C@H](C)C[C@H]2[C@@H]3C[C@H](F)C4=CC(=O)C=C[C@]4(C)[C@@]3(F)[C@@H](O)C[C@@]21C [Fluticasone (propionate)] (compound 10 µM) | -0.29
c1ccc2c(c1)N=C(N1CCNCC1)c1ccccc1N2 [DREADD agonist 21] (compound 10 µM) | -1.74
CC[N+](CC)(CC)CCOc1cccc(OCC[N+](CC)(CC)CC)c1OCC[N+](CC)(CC)CC [Gallamine Triethiodide] (compound 10 µM) | -0.13
C[C@@H](O[C@H]1OCCN(Cc2n[nH]c(=O)[nH]2)[C@H]1c1ccc(F)cc1)c1cc(C(F)(F)F)cc(C(F)(F)F)c1 [Aprepitant] (compound 10 µM) | -1.02
CCNC1(C(N)=O)CCN(c2ncnc3c2nc(-c2ccccc2Cl)n3-c2ccc(Cl)cc2)CC1 [Otenabant] (compound 10 µM) | -2.03
CC(=O)OCC(=O)[C@@]1(O)CC[C@H]2[C@@H]3CCC4=CC(=O)CC[C@]4(C)[C@H]3C(=O)C[C@@]21C [Cortisone (acetate)] (compound 10 µM) | 1.06
CC#C[C@]1(O)CC[C@H]2[C@@H]3CCC4=CC(=O)CCC4=C3[C@@H](c3ccc(N(C)C)cc3)C[C@@]21C [Mifepristone] (compound 10 µM) | 1.14
CNCC(O)c1ccc(O)c(O)c1 [L-Epinephrine] (compound 10 µM) | 2.36
CCc1cnc(N2CCC(c3nc(COc4ccc(-n5cnnn5)cc4)cs3)CC2)nc1 (compound 10 µM) | -3.56
OCCOCCN1CCN(C(c2ccccc2)c2ccccc2)CC1 [Decloxizine (dihydrochloride)] (compound 10 µM) | -0.6
CN1CCc2c(c3ccccc3n2Cc2ccccc2)C1 [Mebhydrolin (napadisylate)] (compound 10 µM) | -1.06
CN(C)CCC(c1ccc(Br)cc1)c1ccccn1 (centres undefined) [Brompheniramine (maleate)] (compound 10 µM) | -0.17
O=C(CCCN1CCC(O)(c2ccc(Cl)cc2)CC1)c1ccc(F)cc1 [Haloperidol] (compound 10 µM) | -0.01

Same assay, conditions: co-treatment: vehicle; 24 h

Structure (SMILES) | phospho-S6 immunofluorescence (z-score)
OC(CNCC(O)C1CCc2cc(F)ccc2O1)C1CCc2cc(F)ccc2O1 (centres undefined) [Nebivolol (hydrochloride)] (compound 10 µM) | -2.22
O=C(NCC(=O)N1CC[C@H](N[C@H]2CC[C@@](O)(c3ccc(-c4ncccn4)cn3)CC2)C1)c1cccc(C(F)(F)F)c1 (compound 10 µM) | 0.76
CN1CC2c3ccccc3Oc3ccc(Cl)cc3C2C1 (centres undefined) [Asenapine (hydrochloride)] (compound 10 µM) | 0
CC(C)(C)NC[C@H](O)COc1nsnc1N1CCOCC1 [(S)-Timolol (Maleate)] (compound 10 µM) | -0.06
CC(=O)Oc1cc(C(C)C)c(OCCN(C)C)cc1C [Moxisylyte (hydrochloride)] (compound 10 µM) | -1.23
Cc1noc(-c2ccc(-c3ccc(CC(=O)O)cc3)cc2)c1NC(=O)OC(C)c1ccccc1Cl (centres undefined) (compound 10 µM) | 0.02
Clc1ccc2c(c1)N=C(N1CCNCC1)c1ccccc1N2 [N-Desmethylclozapine] (compound 10 µM) | -0.88
c1ccc(CN(CC2=NCCN2)c2ccccc2)cc1 [Antazoline (hydrochloride)] (compound 10 µM) | 1.23
CCOC(=O)N1CCC(=C2c3ccc(Cl)cc3CCc3cccnc32)CC1 [Loratadine] (compound 10 µM) | -1.25
O=C(Nc1ccc([N+](=O)[O-])cc1O)Nc1ccccc1Br (compound 10 µM) | -0.39
CN(C)CCN(Cc1ccccc1)c1ccccn1 [Tripelennamine (hydrochloride)] (compound 10 µM) | -0.41
O=C(O)CC1CCC2(CC1)CCN(c1cc(OC(F)(F)F)ccc1Cl)CC2 (compound 10 µM) | 0.22
CC[C@H](C)[C@@H]1NC(=O)[C@H](Cc2ccc(O)cc2)NC(=O)[C@@H](N)CSSC[C@@H](C(=O)N2CCC[C@H]2C(=O)N[C@@H](CC(C)C)C(=O)NCC(N)=O)NC(=O)[C@H](CC(N)=O)NC(=O)[C@H](CCC(N)=O)NC1=O [Oxytocin (acetate)] (compound 10 µM) | -0.87
COc1cc(C(=O)N(CCCc2ccccc2)Cc2ccc(CC(=O)O)cc2)cc(OC)c1C (compound 10 µM) | -0.17
CN(C)C(=O)C(CCN1CCC(O)(c2ccc(Cl)cc2)CC1)(c1ccccc1)c1ccccc1 [Loperamide (hydrochloride)] (compound 10 µM) | -0.37
O=c1ccc2ccc(OCCCCN3CCN(c4cccc5sccc45)CC3)cc2[nH]1 [Brexpiprazole] (compound 10 µM) | -4.57
Cc1cccc(C#Cc2ccccc2)n1 [MPEP (Hydrochloride)] (compound 10 µM) | -0.14
CC(C)c1cc(-c2ccc(F)c3ccccc23)nc(N)n1 (compound 10 µM) | 1.08
OCC1OC(n2cnc3c(NCCc4ccccc4)ncnc32)C(O)C1O (centres undefined) [N6-(2-Phenylethyl)adenosine] (compound 10 µM) | 0.72

Structure (SMILES) | phospho-S6 immunofluorescence (z-score)
CC(=O)OCC(=O)[C@@]1(O)[C@H](C)C[C@H]2[C@@H]3CCC4=CC(=O)C=C[C@]4(C)[C@@]3(F)[C@@H](O)C[C@@]21C [Dexamethasone (acetate)] (compound 10 µM) | 1.18
CCOC(=O)c1ccc(-n2cc(Cc3cnc(OCC)nc3)c(=O)nc2SCc2ccc(F)cc2)cc1 (compound 10 µM) | -4.85
OCCN1CCN(CCCN2c3ccccc3Sc3ccc(C(F)(F)F)cc32)CC1 [Fluphenazine (dihydrochloride)] (compound 10 µM) | -2.87
c1ccc2c(CC3=NCCN3)cccc2c1 [Naphazoline (hydrochloride)] (compound 10 µM) | 0.05
CC(C)OC(=O)CCC/C=C\C[C@@H]1[C@@H](CC[C@@H](O)CCc2ccccc2)[C@H](O)C[C@@H]1O [Latanoprost] (compound 10 µM) | -0.18
CCC(=O)O[C@]1(C(=O)SCF)[C@H](C)C[C@H]2[C@@H]3C[C@H](F)C4=CC(=O)C=C[C@]4(C)[C@@]3(F)[C@@H](O)C[C@@]21C [Fluticasone (propionate)] (compound 10 µM) | -0.43
c1ccc2c(c1)N=C(N1CCNCC1)c1ccccc1N2 [DREADD agonist 21] (compound 10 µM) | -0.53
CC[N+](CC)(CC)CCOc1cccc(OCC[N+](CC)(CC)CC)c1OCC[N+](CC)(CC)CC [Gallamine Triethiodide] (compound 10 µM) | 0.47
C[C@@H](O[C@H]1OCCN(Cc2n[nH]c(=O)[nH]2)[C@H]1c1ccc(F)cc1)c1cc(C(F)(F)F)cc(C(F)(F)F)c1 [Aprepitant] (compound 10 µM) | 0.64
CCNC1(C(N)=O)CCN(c2ncnc3c2nc(-c2ccccc2Cl)n3-c2ccc(Cl)cc2)CC1 [Otenabant] (compound 10 µM) | -0.02
CC(=O)OCC(=O)[C@@]1(O)CC[C@H]2[C@@H]3CCC4=CC(=O)CC[C@]4(C)[C@H]3C(=O)C[C@@]21C [Cortisone (acetate)] (compound 10 µM) | 0.93
CC#C[C@]1(O)CC[C@H]2[C@@H]3CCC4=CC(=O)CCC4=C3[C@@H](c3ccc(N(C)C)cc3)C[C@@]21C [Mifepristone] (compound 10 µM) | -0.01
CNCC(O)c1ccc(O)c(O)c1 [L-Epinephrine] (compound 10 µM) | -0.3
CCc1cnc(N2CCC(c3nc(COc4ccc(-n5cnnn5)cc4)cs3)CC2)nc1 (compound 10 µM) | -6.72
OCCOCCN1CCN(C(c2ccccc2)c2ccccc2)CC1 [Decloxizine (dihydrochloride)] (compound 10 µM) | -0.19
CN1CCc2c(c3ccccc3n2Cc2ccccc2)C1 [Mebhydrolin (napadisylate)] (compound 10 µM) | 0.64
CN(C)CCC(c1ccc(Br)cc1)c1ccccn1 (centres undefined) [Brompheniramine (maleate)] (compound 10 µM) | 0.3
O=C(CCCN1CCC(O)(c2ccc(Cl)cc2)CC1)c1ccc(F)cc1 [Haloperidol] (compound 10 µM) | 0.93
